The list is not random: actives were taken first. Their share in the collection is about 7.7%.
Sm TGR block – S. mansoni TGR enzyme inhibition; Q962Y6; purified TGR, DTNB reduction, TNB absorbance 405 nm; Potency, µM (highest dose often 114 µM), for inactives: top-dose activity change, negative = inhibition, hits mostly inhibitors; 3% of 360,000 active; also: potency is read from the fitted curve at half-maximal effect; nearly all actives have a fitted effect of over 60% in size
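First, TGR (20 nM dispensed) and NADPH were mixed with compound. Second, a 15 min room-temperature incubation followed. Third, further NADPH and then DTNB were added to start the reaction. Finally, TNB absorbance was monitored kinetically.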
FMDV inh – foot and mouth disease virus antiviral activity; FMDV antiviral cell-based qHTS; Potency, µM (titrated, usually from 57.9 µM), without a hit: at the highest dose activity change, negative = inhibition, hits mostly inhibitors; 1.2% of 410,000 active; AID 1159524; calls by dose curve; tested in HEK293T cells; also: read-out not given here; potency is read from the fitted curve at half-maximal effect; nearly all actives have a fitted effect of over 45% in size
FBPA Giardia inh – blocks Giardia fructose-bisphosphate aldolase activity; AID 2451; A8B2U2; 0.71% of 290,000 active; Potency, µM (top dose mostly 59.6 µM), without a hit: at the highest dose activity, negative = inhibition, usual class: inhibitors; purified Giardia FBPA; also: potency is read from the fitted curve at half-maximal effect; nearly all actives have a fitted effect of over 55% in size
Target sequence (A8B2U2 whole entry, looked up): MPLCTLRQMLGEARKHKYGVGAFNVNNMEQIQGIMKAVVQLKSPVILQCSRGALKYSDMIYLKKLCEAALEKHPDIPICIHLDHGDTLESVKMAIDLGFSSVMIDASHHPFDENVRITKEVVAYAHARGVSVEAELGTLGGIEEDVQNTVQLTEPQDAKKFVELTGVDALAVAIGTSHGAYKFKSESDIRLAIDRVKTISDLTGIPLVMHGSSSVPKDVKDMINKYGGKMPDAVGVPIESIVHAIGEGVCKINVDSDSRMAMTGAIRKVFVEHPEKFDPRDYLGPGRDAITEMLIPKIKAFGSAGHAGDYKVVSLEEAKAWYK
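Giardia FBPA (40 nM reagent) was preincubated 10 min at RT with compound (up to 57.5 uM final), then substrate plus GAPDH/TPI/NAD/arsenate coupling system with diaphorase/resazurin was added; resorufin fluorescence (525/598 nm) was read after 20 min.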
Tb PYK inh – inhibitors of Trypanosoma brucei pyruvate kinase. Q57TT1. TbPYK enzyme, Kinase-Glo Plus ATP luminescence, 45 min. Potency, µM (series often up to 76.8 µM), without a hit: at the highest dose activity, negative = inhibition, hits mostly inhibitors. 0.12% of 410,000 active; also: potency is read from the fitted curve at half-maximal effect; nearly all actives have a fitted effect of over 50% in size
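Activity of T. brucei pyruvate kinase was followed by Kinase-Glo Plus luminescence after the enzyme reacted 45 min at room temperature with 130 uM ADP (final) and substrate. Test compounds were added before ADP at multiple concentrations.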
RE007 growth inh – less growth of the S. pombe RE007 Vpr strain | S. pombe RE007 Vpr strain, BacTiter-Glo ATP luminescence, 24 h | Potency, µM (series often up to 92.2 µM), inactives show top-dose activity change, negative = less growth, actives largely listed as inhibitors | 0.21% of 360,000 active; active = well fitted falling curve with a large enough effect; inconclusive = small, poorly fitted or top-dose-only effect; inactive = no such curve, though single readings can be large or run the other way; also: potency is read from the fitted curve at half-maximal effect; nearly all actives have a fitted effect of over 50% in size
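Fission yeast RE007 carrying one integrated HIV-1 vpr copy, seeded at OD 0.01 in PMG+AL medium with 23 nL pinned compound. Grown 24 h at 30 degrees; viability read by BacTiter-Glo luminescence after 5 min.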
HCMV inh – inhibitors of human cytomegalovirus; HFF cells, HCMV-luciferase reporter, 72 h; hits give low values; activity change, negative = inhibition, % at 57.5 µM; 4.5% of 410,000 active; AID 1259415; in the data active = activity change below about -60%; inconclusive = no clear call, values can overlap the other calls; inactive = above about -39%
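Screen run at 2 compound doses on HFFs infected with reporter HCMV, MOI 1 PFU/cell. Luciferase activity from cell lysates at 72 h post infection gave inhibition relative to buffer-only and Salinomycin wells.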
Starred values were filed as active, the others as inactive; ? = inconclusive; . = no result given; [ ] = another dose, or the depositor's remark. Unless noted, calls follow the shape of the dose curve; as a rule, active = well fitted curve in the direction sought with a large enough effect; inconclusive = small, poorly fitted or top-dose-only effect, or another doubt; inactive = no such curve, though single readings can be large; an effect the other way counts as inactive or inconclusive. % is scaled to controls: 0 for no effect and ±100 for the full control effect.

SMILES	Sm TGR block	FMDV inh	FBPA Giardia inh	Tb PYK inh	RE007 growth inh	HCMV inh
CC(=O)c1ccc(NC(=O)CSc2nnc3ccc(-c4ccc(F)cc4)nn23)cc1	-21%	0%	.	0%	.	-14
COc1ccc(C(=O)N2CCCN(C)CC2)cc1S(=O)(=O)N(C)Cc1ccccc1	35µM*	-7%	.	0%	2%	-9
O=C(/C=C/c1ccco1)Nc1ccccc1N1CCOCC1	20µM*	-7%	10%	-7%	-22%	-30
Cc1cccc(N2CCN(S(=O)(=O)c3csc(C(N)=O)c3)CC2)c1C	8%	?	.	-1%	.	?
COc1ccc(CN(C)CCCn2cnc3c(OCc4ccccc4)ncnc32)cc1	.	-20%	.	4%	-26%	-97*
COc1cc([N+](=O)[O-])ccc1NC(=O)N1CCCCCC1	32µM*	-3%	.	7%	-17%	?
CCN(c1ccccc1)S(=O)(=O)c1nnc(NC(=O)COc2ccc(OC)cc2)s1	-10%	-9%	.	2%	.	23
COc1ccc(CN2CCC3(CC2)c2ccccc2[C@@H](NC(=O)c2ccsc2)[C@@H]3OC)cc1O	.	2%	.	.	.	.
Cc1cnc(C(=O)O)cn1	.	.	.	-1%	.	.
COc1ccc(C(=O)Nc2cc(C(=O)c3ccccc3)c(C)oc2=O)cc1	6.3µM*	?	-16%	-24%	11µM*	19
O=C(O)c1ccc(N2C(=O)/C(=C/c3ccc(-c4ccc([N+](=O)[O-])cc4)o3)C=C2c2ccccc2)cc1	45µM*	16µM*	-10%	-22%	8%	.
CCN(c1cccc2ccccc12)S(=O)(=O)c1cccs1	.	-19%	.	2%	-10%	?
CN(C)S(=O)(=O)c1cccc(NC(=O)C2Cc3ccccc3CN2C(=O)c2ccco2)c1 (stereo unspecified)	18µM*	14%	-7%	-23%	-19%	20
COC(=O)C1=C(C)N(Cc2ccco2)C(=O)N[C@@H]1c1ccccc1	35µM*	-22%	-1%	-12%	6%	-4
Cc1ccc(CO)cc1Nc1ncnc2onc(-c3ccc(F)cc3)c12	2%	-9%	.	2%	.	3
CSc1nc2nc3c(cc2c(=O)n1-c1ccccc1C)CCCC3	-4%	?	-22%	2%	?	-91*
CCOc1ccc2nc(NC(=O)c3ccc(OC)c(S(=O)(=O)N4CCOCC4)c3)sc2c1	-27%	?	-10%	-17%	-5%	17
CSc1cccc(NC(=O)CC(c2cccs2)N2Cc3ccccc3C2=O)c1 (stereo unspecified)	27%	0%	.	-5%	.	-9
O=C(O)Cc1cccc(-c2cc(CCCCCCc3ccc(O[C@H]4O[C@H](CO)[C@@H](O)[C@H](O)[C@@H]4O)c(-c4cccc(CC(=O)O)c4)c3)ccc2O[C@H]2O[C@H](CO)[C@@H](O)[C@H](O)[C@@H]2O)c1	.	.	.	3%	.	.
COc1ccccc1-c1cc(NCc2cnc(C)cn2)ncn1	.	-2%	-26%	.	.	.
Cc1ccc(Cl)cc1N1CCN(C(=O)Cn2nc(C)n3c(cc4sccc43)c2=O)CC1	-7%	?	.	4%	.	27
COCCN=c1scc(-c2cccs2)n1/N=C/c1ccc(O)c(O)c1O	40µM*	1%	?	?	-10%	-38
Cc1cc2nc(-c3ccccc3)c(-c3c(F)cc(F)cc3F)nc2cc1C	.	.	.	.	.	-14
Cc1ccccc1-c1cc2c(c(OC3CCOC3)c1)OCCN(C(=O)Cn1cccn1)C2 (stereo unspecified)	.	2%	.	.	.	.
O=C(COc1ccc(Cl)cc1Cl)NN=C1c2ccccc2-c2ccccc21	-4%	?	-6%	-3%	7%	-61*
SMILES	Sm TGR block	FMDV inh	FBPA Giardia inh	Tb PYK inh	RE007 growth inh	HCMV inh
CC1CCN(S(=O)(=O)c2ccc(C(=O)Nc3nnc(-c4ccncc4)o3)cc2)CC1	12%	-12%	?	1%	8%	-88*
CC(C)C[C@@H](CC(=O)N[C@@H](CCCN)CC(=O)N[C@@H]1CCNC[C@H]1C(=O)N[C@H](CC(=O)N[C@@H](CCC(=O)O)CC(=O)O)Cc1c[nH]c2ccccc12)NC(=O)[C@@H]1CCCC[C@H]1N	.	.	-27%	.	.	.
Cc1ccc(-c2nc(Nc3cccc(O)c3)c3ccccc3n2)cc1	-15%	-24%	-5%	6%	23%	?
CCCC(C)NC(=O)COc1ccc(Sc2ccc(OCC(=O)NC(C)CCC)cc2)cc1 (stereo unspecified)	2%	?	6%	-9%	0%	-72*
CCOc1ccc(OCC)c(Nc2ccc3cc(S(=O)(=O)N4CCCC4)ccc3n2)c1	2%	-21%	.	-4%	.	-19
Cc1cccc(NC(=O)C2CC(=O)n3cnnc3S2)c1 (stereo unspecified)	0.4µM*	11%	?	-13%	-26%	3
Cc1ccc(Cc2c(C)nc3nc(SCC(=O)NCc4ccco4)nn3c2C)cc1	40µM*	-17%	-8%	0%	29%	-14
Cc1ccc(NC(=O)C(C)c2cccc(C(=O)c3ccccc3)c2)cc1O (stereo unspecified)	-6%	?	-10%	-5%	30%	-62*
CC1CCc2nc3ncn(Cc4ccc(Cl)cc4)c(=O)c3cc2C1 (stereo unspecified)	2%	74%	.	6%	.	78
COc1ccc(C2CC(=O)N3CN(C4CCCCC4)CSC3=C2C#N)c(OC)c1 (stereo unspecified)	3.2µM*	-5%	.	18µM*	.	-7
O=C1/C(=C/c2ccccc2)CCc2ccc(Cl)nc21	.	35µM*	.	-8%	11%	-63*
COc1ccccc1CCNC(=O)Cc1c(C)c2ccc(O)cc2oc1=O	0%	2%	.	1%	.	-9
Cc1nc2ccn(Cc3cccs3)c(=O)c2cc1C(=O)NCc1ccc(Br)cc1	0%	3%	.	-7%	.	-63*
O=C(C=Cc1ccccn1)c1ccccc1	.	?	.	4%	25µM*	52
C/C(=N\Nc1ccc(C(=O)O)cc1)c1ccc(Cl)s1	-2%	0%	-3%	2%	0%	249
COc1ccc(-c2nnc(SCC(=O)c3ccc([N+](=O)[O-])cc3)o2)cc1OC	-2%	-7%	.	-4%	.	-3
COc1ccc2c(c1)c[n+](C)c1c3cc(OC)c(OC)cc3ccc21	.	-20%	.	0%	?	-96*
Cc1cc2nccc(-c3ccc(OCCCF)cc3)n2n1	1%	-16%	11%	1%	-2%	-61*
CC(=O)Oc1ccc(C(=O)[C@H]2[C@H]3C(=O)N(c4ccc(C)cc4C)C(=O)[C@H]3[C@@H]3C=CC=NN32)cc1	18µM*	-28%	?	-6%	9%	26
Cc1ccc(C)c(NC(=O)CCc2nc(-c3ccc(C(C)(C)C)cc3)no2)c1	10%	-12%	.	2%	.	-31

High-throughput results from PubChem.
